“And” between values parts separate entries of the source, which are not always exact repeats. Equal values may be shown once. Inconclusive results are not listed. A call without a number means that no potency is given here. The source made the active and inactive calls. Calls follow the shape of the dose curve; as a rule, active = well fitted cell-killing curve with a large enough effect in the repeat runs; inconclusive = weak or mixed curves, or effect the other way; inactive = no such curve, though single readings can be large or run the other way.
Potency is read from the fitted curve at half-maximal effect.

The experiment is described as follows: Caspase-3/7 induction in CHO-K1 cells by small molecules, qHTS cell viability counter screen (AID 1346979). Also: nearly all actives have a fitted effect of over 35% in size. The conditions noted are these: CellTiter-Fluor fluorescence, 17 h; series mostly up to 92.4 µM. From the text: National Center for Advancing Translational Sciences [NCATS]
NIH Chemical Genomics Center [NCGC]
U.S. Environmental Protection Agency [EPA]
National Institutes of Environmental Health Sciences [NIEHS]
National Toxicology Program [NTP]
U.S. Food and Drug Administration [FDA]
Apoptosis is a process of programmed cell death and plays a central role in the development of multicellular organisms. It is a highly regulated process and induces cell death by activating caspases, which are the members of cysteine aspartic acid-specific protease (caspase) family. Caspases involved in apoptosis are classified by their mechanism of action as initiator caspases (caspase-2, -8, -9 and -10) and executioner caspases (caspase-3, -6, and -7). Inhibition of apoptosis results in number of cancers, autoimmune diseases, inflammatory diseases and viral infection. To identify small molecule compounds that induce apoptosis, a homogeneous, luminescent Caspase-Glo 3/7 assay was used. Wild type CHO-K1 cells were used to screen Tox21 libraries for identifying caspase-3/7 activity inducers. Also cytotoxicity of the compounds was tested in parallel by measuring the cell viability using CellTiter-Fluor assay system in the same wells.
Tox21 Assay Protocol Summary:
CHO-K1 cells were dispensed at 1,500 per well in 5uL of culture medium into white solid bottom 1536-well plates (Corning Life Sciences, Corning, NY) using a Multidrop Combi (Thermo Scientific, Waltham, MA) dispenser. The assay plates were incubated at 37 C and 5% CO2 for 5hr, and then 23nL of compounds dissolved in DMSO and positive control were transferred using a Pintool station (Wako, San Diego, CA). The assay plates were incubated at 37C and 5% CO2 for 17hr. For cytotoxicity read, after 16hr incubation at 37C, 1uL CellTiter-Fluor reagent (Promega Corporation, Madison, WI) was added to each well of the assay plates using Flying Reagent Dispenser (FRD, Aurora Discovery, San Diego, CA). After 1hr incubation at 37C and 5% CO2, the fluorescence signal was quantified using a ViewLux plate reader (PerkinElmer, Shelton, CT).
In general terms: qHTS replaces the single test concentration by a dilution series.
For the compound `C[C@]12CC[C@H]3C(=CCc4cc(O)ccc43)[C@@H]1CCC2=O`, the Potency was 61.1 µM (active).
Still for that read-out and setting: with `COc1ccc(C#N)cc1` the entry was “inactive”.
As for `O=C(O)CCn1c2c(c3ccccc31)C[C@H](NS(=O)(=O)c1ccc(F)cc1)CC2`, the Potency entry was “inactive”.
On the same count and under the same terms, with `Brc1ccccn1` the entry was “inactive”; with `CC(COC(=O)c1ccccc1)OC(=O)c1ccccc1` (stereo not given), “inactive”.
`O=C1C=CC(=O)N1c1ccccc1`: the Potency was 9.69 µM (active).
Same read-out and setting: under `CCCCC(CC)COC(=O)c1ccc(O)cc1` (stereo not given) stands 54.3 µM (active) and 61.1 µM (active); under `CC1=CCC(=O)O1`, “inactive”; under `C=CC(=O)OCCOCC(CC)(COCCOC(=O)C=C)COCCOC(=O)C=C`, 8.02 µM (active).
On the same count and under the same terms, with `CCCCCCCC/C=C/CCCOC(C)=O` the entry was “inactive”; with `CC(=O)Oc1ccc(C2(c3ccc(OC(C)=O)cc3)C(=O)Nc3ccccc32)cc1`, “inactive”.
Regarding `CCCCOCC`, the Potency entry is “inactive”.
`CCCCCCCC(OC)OC`: the Potency result was “inactive”.
Regarding `CCN1CCN(c2cc(-c3ccc(F)cc3)c3c(n2)CCCCCC3)CC1`, the activity change, negative = cytotoxicity is 0.368% [at 19 µM] (inactive).
For `CCCCCCCCCCOCC(O)CN` (stereo not given), the Potency was 33.5 µM (active).
On the same count and under the same terms, under `O=Cc1ccc(F)cc1` stands “inactive”; under `c1ccc(Nc2cccc3ccccc23)cc1`, 61.9 µM (active).
Same read-out and setting: under `CCOCOCC` stands “inactive”.
The same measure, in the same setting: with `CCCOc1sc(C(=O)N2CCC(c3cc(CN)ccc3F)CC2)c(C)c1Br` the figure was 22.3 µM (active).
Turning to `Oc1c(Br)cc(Br)c2cccnc12`, the Potency is 23.7 µM (active).
On the same count and under the same terms, with `Clc1ccc(C(Cn2ccnc2)OCc2ccsc2Cl)c(Cl)c1` (stereo not given) the figure was 21.1 µM (active); with `CCOC(=O)N1CCC(=C2c3ccc(Cl)cc3CCc3cccnc32)CC1`, 43.3 µM (active) and 26.6 µM (active); with `CCC1CCCCC1`, “inactive”.
Still for that read-out and setting: under `CCO[Si](C)(C)OCC` stands “inactive”; under `COC(=O)C1=C(C)NC(C)=C(C(=O)OCCCN2CCC(c3ccccc3)(c3ccccc3)CC2)C1c1cccc([N+](=O)[O-])c1` (stereo not given), 26.6 µM (active).
For the compound `CC1CNCC(C)O1` (stereo not given), the Potency entry is “inactive”.
On the same count and under the same terms, under `NC(=O)C(=O)N/N=C/c1ccc([N+](=O)[O-])o1` stands 23.7 µM (active); under `Clc1cccnc1`, “inactive”.
Still for that read-out and setting: under `C=CCCCCCCC=C` stands “inactive”.
Turning to `Cc1c(C(=O)O)cccc1[N+](=O)[O-]`, the Potency entry was “inactive”.
As for `Cc1cccc(Br)c1`, the Potency entry was “inactive”.
Still for that read-out and setting: with `C=C(c1ccc(C(=O)O)cc1)c1cc2c(cc1C)C(C)(C)CCC2(C)C` the figure was 61.1 µM (active).
The same measure, in the same setting: with `CC(C)(C)c1cc(/C=C2\SC(=N)NC2=O)cc(C(C)(C)C)c1O` the figure was 54.5 µM (active); with `CC(C)=C1CC[C@@H](C)CC1=O`, “inactive”.
Same read-out and setting: under `COC(=O)CC(C)CCC=C(C)C` (stereo not given) stands “inactive”.
With `Cc1cn[nH]c1`, the Potency entry is “inactive”.
On the same count and under the same terms, under `CCc1ccc(C)nc1` stands “inactive”; under `Cc1cc(C)c(C=O)c(C)c1`, “inactive”.
Same read-out and setting: with `CCCCCCCCCC(=O)N(C)C` the entry was “inactive”; with `NC1(c2ccc(-c3nc4ccn5c(=O)[nH]nc5c4cc3-c3ccccc3)cc2)CCC1`, 26.6 µM (active).

The values above are taken from PubChem BioAssay (Tox21).
